Compound activity: PubChem BioAssay, National Center for Advancing Translational Sciences (NCATS)
Sfp PPTase inh: blocks B. subtilis Sfp PPTase activity | Q9F4F7 | Biochemical Sfp PPTase activity, qHTS | Potency, µM, inactives show largest response in the series, negative = inhibition, actives largely listed as inhibitors | 310,000 compounds, 3.5% hits | AID 1490;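 further: the enzyme is Sfp with the accession as filed and its product quenches rhodamine fluorescence; 0% = enzyme reaction without inhibitor and -100% = no enzyme wells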
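Step 1, compound plus 15 nM Sfp-PPTase, 15 min, room temperature. Step 2, add rhodamine-CoA (5 uM) and BHQ-2-YbbR (12.5 uM). Step 3, read 525/598 nm fluorescence at 0 and 30 min.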
HP1b chromo inh: HP1-beta chromodomain-methylated histone interaction inhibition; AlphaScreen HP1-beta / biotin-H3K9me3 peptide binding; Potency, µM (top dose mostly 114 µM), for inactives: at the top dose activity change, negative = inhibition, most hits filed as inhibitors; AID 540317; 390,000 compounds, 0.56% hits; further: nearly all actives have a fitted effect of over 70% in size
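AlphaScreen: HP1-beta (50 nM) preformed 30 min with biotin-H3(1-18)K9me3 peptide (50 nM) in PBS pH 7.4, 0.01% Tween-20. Compound added for 30 min at RT, then streptavidin donor/nickel chelate acceptor beads (10 ug/mL) for 30 min.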
G9a inh: G9a (human) methyltransferase inhibition. Q96KQ7. Potency, µM (highest dose often 102 µM), without a hit: at the highest dose activity, negative = inhibition, usual class: inhibitors. G9a H3K9 monomethylation, AlphaScreen, 2 h. 350,000 compounds, 8.8% hits; further: on the % scale 0 is the no-effect control and ±100 the full control effect; nearly all actives have a fitted effect of over 75% in size
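G9a (20 nM) was preincubated 15 min with compound, then reacted 2 h at room temperature with 500 nM biotin-H3K9 peptide and 20 µM SAM. Monomethyl-H3K9 detected by AlphaScreen using anti-H3K9me1 antibody.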
BAZ2B block: blocks human BAZ2B; AlphaScreen BAZ2B-H3K14Ac peptide displacement; Potency, µM (top dose mostly 114 µM), for inactives: at the highest dose activity change, negative = inhibition, usual class: inhibitors; 360,000 compounds, 4.4% hits; AID 504333; Q9UIF8; further: on the % scale 0 is the no-effect control and ±100 the full control effect; nearly all actives have a fitted effect of over 60% in size
Target sequence (Q9UIF8 whole entry, looked up): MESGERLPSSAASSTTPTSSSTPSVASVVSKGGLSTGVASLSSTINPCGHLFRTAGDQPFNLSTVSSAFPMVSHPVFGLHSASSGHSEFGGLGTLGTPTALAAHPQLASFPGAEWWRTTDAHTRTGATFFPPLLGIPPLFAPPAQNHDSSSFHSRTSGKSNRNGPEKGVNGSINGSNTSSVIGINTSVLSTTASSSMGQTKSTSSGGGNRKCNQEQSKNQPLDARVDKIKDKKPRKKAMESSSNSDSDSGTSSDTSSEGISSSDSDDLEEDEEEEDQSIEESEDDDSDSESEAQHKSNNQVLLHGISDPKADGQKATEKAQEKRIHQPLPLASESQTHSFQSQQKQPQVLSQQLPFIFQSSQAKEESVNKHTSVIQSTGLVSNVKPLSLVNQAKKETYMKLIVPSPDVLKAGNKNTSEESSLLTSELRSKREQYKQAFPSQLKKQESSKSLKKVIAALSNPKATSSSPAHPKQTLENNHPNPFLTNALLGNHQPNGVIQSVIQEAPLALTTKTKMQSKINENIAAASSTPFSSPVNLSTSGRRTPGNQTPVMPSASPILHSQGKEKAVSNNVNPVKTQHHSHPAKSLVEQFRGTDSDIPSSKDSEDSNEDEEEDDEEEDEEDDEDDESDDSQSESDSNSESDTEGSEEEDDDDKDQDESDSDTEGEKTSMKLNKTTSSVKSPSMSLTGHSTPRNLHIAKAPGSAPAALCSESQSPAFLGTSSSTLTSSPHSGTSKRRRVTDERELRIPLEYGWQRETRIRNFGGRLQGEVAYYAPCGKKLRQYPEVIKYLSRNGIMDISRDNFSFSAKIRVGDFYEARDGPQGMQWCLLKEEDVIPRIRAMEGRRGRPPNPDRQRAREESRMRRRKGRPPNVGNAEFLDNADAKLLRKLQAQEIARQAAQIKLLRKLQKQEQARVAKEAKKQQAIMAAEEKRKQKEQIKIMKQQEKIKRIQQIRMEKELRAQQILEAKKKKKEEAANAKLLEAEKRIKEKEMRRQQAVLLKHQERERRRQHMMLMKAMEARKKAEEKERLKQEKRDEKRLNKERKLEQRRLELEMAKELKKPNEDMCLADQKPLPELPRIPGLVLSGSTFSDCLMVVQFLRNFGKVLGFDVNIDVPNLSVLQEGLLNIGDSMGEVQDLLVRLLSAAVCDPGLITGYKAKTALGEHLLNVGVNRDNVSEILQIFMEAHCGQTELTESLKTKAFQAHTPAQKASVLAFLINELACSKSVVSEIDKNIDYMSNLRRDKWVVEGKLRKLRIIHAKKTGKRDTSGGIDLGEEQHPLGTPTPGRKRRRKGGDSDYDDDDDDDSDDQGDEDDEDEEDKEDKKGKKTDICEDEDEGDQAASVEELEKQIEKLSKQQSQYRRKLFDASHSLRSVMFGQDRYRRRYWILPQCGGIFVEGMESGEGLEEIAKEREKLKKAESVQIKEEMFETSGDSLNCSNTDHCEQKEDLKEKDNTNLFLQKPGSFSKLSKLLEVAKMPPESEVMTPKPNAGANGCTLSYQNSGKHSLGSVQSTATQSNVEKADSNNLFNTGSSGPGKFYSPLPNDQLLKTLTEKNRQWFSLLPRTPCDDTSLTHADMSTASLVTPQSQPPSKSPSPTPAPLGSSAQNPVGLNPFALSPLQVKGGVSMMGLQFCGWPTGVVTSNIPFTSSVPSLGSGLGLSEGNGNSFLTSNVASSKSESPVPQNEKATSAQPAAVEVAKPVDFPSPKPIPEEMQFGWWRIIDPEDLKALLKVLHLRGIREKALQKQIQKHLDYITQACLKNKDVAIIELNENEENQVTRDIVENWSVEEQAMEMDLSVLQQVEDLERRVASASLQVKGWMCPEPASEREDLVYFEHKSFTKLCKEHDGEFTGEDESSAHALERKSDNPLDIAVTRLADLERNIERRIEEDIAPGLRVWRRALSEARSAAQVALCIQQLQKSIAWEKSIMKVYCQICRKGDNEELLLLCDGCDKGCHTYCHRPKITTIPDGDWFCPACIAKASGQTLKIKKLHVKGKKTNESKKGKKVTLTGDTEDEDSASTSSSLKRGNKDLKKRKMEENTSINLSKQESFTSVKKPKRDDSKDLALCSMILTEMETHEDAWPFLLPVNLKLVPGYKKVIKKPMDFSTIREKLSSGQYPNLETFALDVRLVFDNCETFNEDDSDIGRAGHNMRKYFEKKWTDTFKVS
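AlphaScreen displacement of biotin-H3(5-23)K14Ac peptide (50 nM final) from BAZ2B (50 nM final) in PBS pH 7.4, 0.01% Tween-20; complex preformed 30 min RT, then compounds (top 110 uM) 30 min RT, beads 20 min dark.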
JMJD2A Tudor inh: JMJD2A Tudor domain (human) inhibition. O75164. AlphaScreen JMJD2A-Tudor / H3K4me3 peptide binding. Potency, µM (series often up to 114 µM), without a hit: top-dose activity change, negative = inhibition, usual class: inhibitors. 390,000 compounds, 4.4% hits. AID 504339; further: on the % scale 0 is the no-effect control and ±100 the full control effect; nearly all actives have a fitted effect of over 50% in size
L3MBTL1 inh: inhibitors of human L3MBTL1 | Q9Y468 | AlphaScreen L3MBTL1–H3K9me1 peptide binding | Potency, µM (titrated, usually from 57.1 µM), for inactives: at the top dose activity, negative = inhibition, hits mostly inhibitors | 230,000 compounds, 0.66% hits | AID 485360; further: on the % scale 0 is the no-effect control and ±100 the full control effect; nearly all actives have a fitted effect of over 60% in size
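Displacement of a biotinylated histone H3(1-15) peptide monomethylated at Lys9 (75 nM) from L3MBTL1 (50 nM) was measured by AlphaScreen after a 30 min room-temperature compound incubation; cefsulodin titration served as intraplate control.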
The depositor's hits bear a star; ? = inconclusive; . = no result shown; ! = a repeat was not active; [ ] = dose if it differs, or a comment. Shown are actives, neighbours in structure and some others; about 12% of the full set was active somewhere. The call rests on the fitted dose curve; in most records, active means well fitted curve in the direction sought with a large enough effect; inconclusive means small, poorly fitted or top-dose-only effect, or another doubt; inactive means no such curve, though single readings can be large; an effect the other way counts as inactive or inconclusive. Potency means the concentration at half of the fitted maximal effect.

SMILES	Sfp PPTase inh	HP1b chromo inh	G9a inh	BAZ2B block	JMJD2A Tudor inh	L3MBTL1 inh
O=C(Nc1ccc(Cl)cc1)c1ccc2ncsc2c1	?	44.6%	44.7µM*	1.9%	3.3%	.
O=c1c(-c2ccc(O)cc2)coc2c(C3OC(CO)C(O)C(O)C3O)c(O)ccc12 (configuration not stated)	-4.1%	.	-43.2%[2.33 µM]	.	.	.
COc1ccc(CN2CCC(C(=O)N(C)CCc3ccc(OC)c(OC)c3)CC2)c(OC)c1	-8.9%	?	10µM*	?	7.94µM*	-7.3%
COc1ccccc1N1CCN(C(=O)c2c(C)cc(=O)oc2C)CC1	-10.4%	31.3%	-48.3%[12.7 µM]	-29.7%	-4.0%	.
O=C(CNCCc1ccc(Cl)cc1)Nc1ccc(C(=O)N2CCCCC2)cc1	?	?	7.94µM*	20µM*	3.16µM*	.
Cc1cc(C)c2c(C)c(C(=O)Nc3c(C)n(C)n(-c4ccccc4)c3=O)oc2c1	0.0%	35.4%	70.8µM*	0.5%	-11.0%	-2.5%
O=S(=O)(/C=C/c1ccccc1)N1CCOCC1	10.4%	33.7%	89.1µM*	-1.8%	4.3%	.
COc1ccc(NC(=O)Nc2ccccc2SC)cc1	-10.3%	28.9%	50.1µM*	-13.8%	-9.0%	2.4%
COCCSc1ccccc1C(=O)Nc1ccncc1	-5.4%	11.0%	?	1.9%	-0.6%	.
COc1ccc(NC(=O)C(CC(=O)O)C(C)c2ccccc2)cc1 (configuration not stated)	13.1%	-17.2%	-38.3%	7.3%	14.1µM*	-11.1%
CC(C)(C)c1ccc(NNC(=O)C2CCC2)cc1	6.2%	43.5%	14.1µM*	-2.2%	-5.5%	0.6%
CSc1ncccc1C(=O)NCC(=O)Nc1ccc(F)c(F)c1	-0.5%	29.4%	3.16µM*	0.2%	-11.0%	.
N#Cc1c(SCc2ccc(Cl)cc2)sc(C(=O)c2ccccc2)c1N	3.3%	76.0%	-3.5%	-1.0%	-7.4%	14.5%
CN(Cc1ccccn1)C(=O)CC1C(=O)NCCN1Cc1ccc(F)cc1Cl (configuration not stated)	-20.8%	13.5%	.	56.2µM*	?	.
O=C(Nc1cc(OC(=O)C(F)(F)F)c2nonc2c1OC(=O)C(F)(F)F)C(F)(F)F	.	-5.8%[57 µM]	.	.	-7.7%[57.1 µM]	.
N#Cc1nc(COc2ccc(Cl)cc2)oc1N1CCCCCC1	0.0%	-46.1%	?	11.2µM*	?	?
O=c1c2c3c(sc2nc2n1CCCCC2)CCCC3	31.6µM*	-30.6%	?	.	?	-1.0%
CN1CCc2c(sc3c2C(=O)NC(/C=C\c2ccccc2)N3)C1 (configuration not stated)	-4.3%	?	?	-29.1%	?	-23.2%
Cc1nc(N2CCOCC2)c2nc(-c3ccccc3)n(CCN(C)C)c2n1	1.4%	.	.	.	.	.
Cc1ccc(S(=O)(=O)C(CNC(=O)C(=O)NCCc2ccc(Cl)cc2)c2cccs2)cc1 (configuration not stated)	.	9.6%	-0.3%[59 µM]	-2.1%	-18.8%	.
CC[C@H](C)C(N)C(=O)O (some centres not stated)	3.3%	.	.	.	.	.
CC1(c2nnc(-c3ccccc3)o2)CC(c2cccc(Cl)c2)=NO1 (configuration not stated)	-2.2%	94.9%	-7.2%[12.7 µM]	3.3%	37.3%	.
CC(CNC(=O)CN(C)CC(=O)Nc1ccccc1Br)c1ccccc1 (configuration not stated)	.	31.7%	44.7µM*	12.8%	4.8%	-5.6%
Cc1noc(C)c1-c1ccc2ncnc(NCc3cccc(Cl)c3)c2c1	-19.1%	.	.	.	-11.7%	.
Nc1nc(-c2cccs2)c(NC(=O)c2ccccc2)s1	-29.1%	-33.8%	7.94µM*	?	?	-7.7%
Cc1cc(=O)oc(C)c1C(=O)N1CCN(C(c2ccccc2)c2ccccc2)CC1	9.5%	48.0%	50.1µM*	-32.9%	-13.2%	-11.6%
Cc1ccc(OCC(=O)Nc2ccc(OCc3cc(=O)n4ccsc4n3)cc2)cc1	.	39.0%	-7.6%[59 µM]	5.0%	-4.0%	.
